Measured values: PubChem BioAssay (NCI)
Compounds without any hit were thinned out: in the full panel of roughly 79,000, 15% have a hit. Unmarked numbers belong to inactive results. Active and inactive are the calls of the source. Rule as the data show it: active = growth inhibition above about 70%; inactive = the rest.

Assays:
[1] = NCI Yeast Anticancer Drug Screen. Data for the rad50 strain (AID 155);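 also: 0% = growth of vehicle-only cultures of the same strain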; details: S. cerevisiae rad50 strain growth inhibition, active compounds read high
In short: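 Relative growth inhibition (compound vs vehicle) was measured in yeast with a defined repair-gene alteration.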

[2] = NCI Yeast Anticancer Drug Screen. Data for the mec2-1 strain (AID 157); details: S. cerevisiae mec2-1 strain, active compounds read high
In short: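 Test agents were screened against the mec2-1 yeast strain, with defined DNA repair or cell cycle alteration. Growth was scored as inhibition against vehicle-only controls.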

[3] = NCI Yeast Anticancer Drug Screen. Data for the sgs1 mgt1 strain (AID 161);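 also: 0% = growth of cultures given vehicle only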; details: S. cerevisiae sgs1 mgt1 strain, active compounds read high
In short: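 Genetically altered yeast, compound exposure, growth inhibition relative to vehicle.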

[4] = NCI Yeast Anticancer Drug Screen. Data for the cln2 rad14 strain (AID 165);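 also: 0% = growth equal to vehicle treated cultures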; details: S. cerevisiae cln2 rad14 strain, active compounds read high
In short: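 Growth of compound-exposed yeast (cln2 rad14 genotype) measured and expressed as inhibition relative to vehicle.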

[5] = NCI Yeast Anticancer Drug Screen. Data for the bub3 strain (AID 167); details: S. cerevisiae bub3 mutant strain, active compounds read high
In short: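 Screening used yeast with an engineered genetic alteration affecting cell cycle control. Compound-exposed cultures were compared with vehicle cultures, and reduced growth was taken as inhibition.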

[6] = NCI Yeast Anticancer Drug Screen. Data for the mlh1 rad18 strain (AID 175); details: S. cerevisiae mlh1 rad18 strain growth inhibition, active compounds read high
In short: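 In this whole-cell yeast screen, a strain with altered DNA damage repair is challenged with compound, and its growth is measured against matched vehicle-treated controls.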

[7] = at 5.0 µM (retest, dose inferred, filed as 0.5)
[8] = at 50.0 µM (retest, dose inferred, filed as 5.0)

| SMILES | growth inhibition [1, 7] | growth inhibition [1, 8] | growth inhibition ([1]; at 50.0 µM) | growth inhibition [2, 7] | growth inhibition [2, 8] | growth inhibition ([2]; at 50.0 µM) | growth inhibition [3, 7] | growth inhibition [3, 8] | growth inhibition ([3]; at 50.0 µM) | growth inhibition [4, 7] | growth inhibition [4, 8] | growth inhibition ([4]; at 50.0 µM) | growth inhibition [5, 7] | growth inhibition [5, 8] | growth inhibition ([5]; at 50.0 µM) | growth inhibition [6, 7] | growth inhibition [6, 8] | growth inhibition ([6]; at 50.0 µM) |
| --- | --- | --- | --- | --- | --- | --- | --- | --- | --- | --- | --- | --- | --- | --- | --- | --- | --- | --- |
| CCCC(C)OC(=O)Nc1cccc(Cl)c1 (centres undefined) | -15% | 3% | 98.4% (active) | -4% | -7% | 98.2% (active) | -2% | -10% | 98.9% (active) | -29% | -1% | 97.9% (active) | -21% | 1% | 97.5% (active) | -20% | 16% | 97.6% (active) |
| COC(=O)CSc1nc2ccccc2[nH]1 | -146% | -48% | 27% | -48% | -47% | -11.8% | -64% | -39% | -6.2% | -50% | -59% | -27.1% | -63% | -46% | -19.6% | -119% | -119% | -29.6% |
| O=C1C=C(c2ccccc2)OC(c2ccccc2)C1 (centres undefined) | -150% | -112% | 43.1% | -52% | -59% | 41.8% | -63% | -37% | 15.2% | -69% | -67% | -38.4% | -68% | -25% | 44.1% | -141% | -97% | 27.3% |
| FC(F)(F)c1ccccc1NC(=S)SCc1ccc(Cl)cc1 | 3% | 53% | 97% (active) | -2% | 95% (active) | 97.2% (active) | 1% | 94% (active) | 99.2% (active) | -3% | 69% | 98.5% (active) | 14% | 90% (active) | 97.4% (active) | -3% | 83% (active) | 99.2% (active) |
| c1ccc2c(O[Si](Oc3cccc4ccccc34)(Oc3cccc4ccccc34)Oc3cccc4ccccc34)cccc2c1 | 7% | 87% (active) | 96% (active) | 0% | 87% (active) | 97.7% (active) | 3% | 89% (active) | 97.8% (active) | -5% | 71% (active) | 89.6% (active) | 3% | 93% (active) | 96.8% (active) | 2% | 86% (active) | 95.8% (active) |
| NC(=S)N/N=C1\CCCCc2ccccc21 | 5% | 85% (active) | 85.7% (active) | -19% | 83% (active) | 89.5% (active) | 4% | 87% (active) | 83.8% (active) | 13% | 80% (active) | 83.8% (active) | 17% | 88% (active) | 79.1% (active) | 5% | 91% (active) | 84.2% (active) |
| OCC(c1ccccc1)c1ccccc1 | 24% | 42% | 77.8% (active) | 2% | 6% | 54.5% | 41% | 34% | 76.5% (active) | 2% | 9% | -14.2% | 39% | 43% | 18% | 11% | 22% | 80.2% (active) |
| O=[N+]([O-])c1ccc(S(=O)(=O)Cc2ccccc2)c2nonc12 | 6% | 99% (active) | 99% (active) | 11% | 99% (active) | 98.8% (active) | 10% | 99% (active) | 99% (active) | -11% | 98% (active) | 96.3% (active) | 2% | 99% (active) | 98.4% (active) | 6% | 99% (active) | 98.2% (active) |
| CSc1nnc(CCC(=O)Nc2c(C)cccc2C(C)(C)C)o1 | -5% | 1% | -2.5% | 1% | 4% | 27.8% | -14% | 25% | 10.9% | 4% | 7% | 49.6% | 7% | 7% | 0.65% | -9% | -3% | 1.65% |
| Nc1ccc(C(=O)N/C(=C\c2ccc3c(c2)OCO3)c2nc3ccccc3s2)cc1 | 23% | 99% (active) | 97.2% (active) | -2% | 99% (active) | 98.5% (active) | 54% | 99% (active) | 98.2% (active) | 15% | 98% (active) | 96.3% (active) | 32% | 98% (active) | 97.4% (active) | 30% | 98% (active) | 98.4% (active) |
| O=C1OC(c2ccccc2)(c2ccccc2)Cc2ccccc21 | -4% | 20% | 94% (active) | -9% | -4% | 96% (active) | -7% | -16% | 91% (active) | -4% | 7% | 91.3% (active) | -27% | -13% | 90.8% (active) | -21% | 8% | 94.8% (active) |
| CC(C)c1cccc(O)c1O | 7% | 1% | 87.2% (active) | -7% | 14% | 89.4% (active) | 9% | 13% | 82.3% (active) | 23% | 38% | 86.3% (active) | -1% | 45% | 89.5% (active) | -1% | 4% | 86.9% (active) |
| COC(=O)n1c(C[P+](c2ccccc2)(c2ccccc2)c2ccccc2)cc2ccccc21 | 89% (active) | 100% (active) | 99.2% (active) | 90% (active) | 100% (active) | 99.6% (active) | 79% (active) | 99% (active) | 99.5% (active) | 91% (active) | 99% (active) | 98.1% (active) | 95% (active) | 100% (active) | 99.4% (active) | 90% (active) | 99% (active) | 99% (active) |
| O=C1c2ccccc2C(=O)c2c1cccc2[N+](=O)[O-] | 84% (active) | 90% (active) | 90.9% (active) | 67% | 86% (active) | 73% (active) | 80% (active) | 88% (active) | 86% (active) | 69% | 86% (active) | 85.2% (active) | 82% (active) | 88% (active) | 71.4% (active) | 85% (active) | 90% (active) | 83.8% (active) |
| O=[N+]([O-])/C(=C\c1cccs1)c1ccccc1 | 90% (active) | 98% (active) | 99.2% (active) | 92% (active) | 99% (active) | 99.7% (active) | 83% (active) | 99% (active) | 99.5% (active) | 75% (active) | 99% (active) | 99.1% (active) | 90% (active) | 99% (active) | 99.5% (active) | 96% (active) | 99% (active) | 99.3% (active) |
| COc1ccc(-c2c(-c3ccccc3)c(C)nc3[nH]c(=S)[nH]c(=S)c23)cc1OC | -4% | 69% | 92.2% (active) | -2% | 58% | 92.8% (active) | 7% | 89% (active) | 94.4% (active) | 7% | 81% (active) | 93.2% (active) | 0% | 91% (active) | 69.8% | -30% | 79% (active) | 94.9% (active) |
| COc1cc(/C=C/C(=O)c2ccc3ccccc3c2)cc(OC)c1OC | 38% | 40% | 7.75% | 49% | 44% | 11.3% | 1% | 45% | 34.4% | 22% | 14% | -5.35% | 22% | 27% | 41.9% | 37% | 44% | 22.6% |
| CC(=O)OC1CCC2(C)C3CCC4(C)C(CCC4(Br)C(=O)CBr)C3CC(Br)C2(Br)C1 (centres undefined) | -1% | 19% | 68.8% | -5% | 15% | 52.2% | -5% | 10% | 53.4% | -2% | 9% | 26.9% | -3% | 7% | 49.5% | 3% | -3% | 76.4% (active) |
